# Test results from the supplement of paper PMC3724861.
# The entries come from a sample that favours hits as a whole. The hit rate among all sequences tested is not known here.
# Tested on: T1, Caupolican (Caup) homeodomain DNA-binding domain
# T1 sequence: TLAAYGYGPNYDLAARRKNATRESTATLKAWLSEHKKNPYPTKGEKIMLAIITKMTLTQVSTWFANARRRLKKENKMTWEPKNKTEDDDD
# Assay: PBM E-score (8-mer, recovered from the published 9-mer minima) (E-score (dimensionless, -0.5 to 0.5)); Drosophila protein; higher = stronger relative binding preference, active = 0.31 or more
# Method: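 Protein binding microarray (PBM): in vitro transcribed/translated Caupolican (Caup) homeodomain DNA-binding domain (residues 214-303) applied at 100 nM to a universal 8-mer PBM array (Agilent AMADID 015681). The 8-mer enrichment score (E-score, range -0.5 to 0.5) was computed, and each 9-mer score is the minimum E-score of its two constituent 8-mers. The E-score is the same for a 9-mer and its reverse complement; 0.31 is the stated binding threshold.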
row,Sequence,PBM E-score
1,ACGATTTG,0.11 (inactive)
2,AACAATGT,0.345 (active)
3,CCTTGTTC,0.24 (inactive)
4,ACGTATCG,0.15 (inactive)
5,ACCTGCAA,-0.023 (inactive)
6,AAGACTAT,0.0648 (inactive)
7,AACAACTC,0.167 (inactive)
8,AAGTGTAC,0.304 (inactive)
9,TGACTGAA,-0.0626 (inactive)
10,AATACACA,0.311 (active)
11,AGGTACAA,0.345 (active)
12,GAGATGCA,-0.024 (inactive)
13,AAAATGTA,0.166 (inactive)
14,ACATAAAG,0.215 (inactive)
15,CTTAATCA,0.013 (inactive)
16,CGTCTGTC,0.0202 (inactive)
17,CATACACA,0.309 (inactive)
18,ATGTTCAA,0.327 (active)
19,ACATTACT,0.227 (inactive)
20,AAACACGA,≥ 0.351 (active)
21,AAAGTTGT,0.17 (inactive)
22,CACATCGA,0.0459 (inactive)

row,Sequence,PBM E-score
1,GACAAGTC,0.236 (inactive)
2,ATACATCA,0.334 (active)
3,ACCCAACT,-0.0182 (inactive)
4,ATTGTTTA,0.186 (inactive)
5,GATGTAAC,0.306 (inactive)
6,AACAAGGA,0.302 (inactive)
7,ATGTCGAC,0.326 (active)
8,AGTATCTA,0.166 (inactive)
9,AGTTGGAG,-0.129 (inactive)
10,GTAACAGA,0.211 (inactive)
11,CGACATGC,0.386 (active)
12,GAGTAATA,0.167 (inactive)
13,TGGACACA,0.199 (inactive)
14,CATGTCCG,0.303 (inactive)
15,AACATTGG,0.159 (inactive)
16,ACGGGTAC,0.103 (inactive)
17,ATTACAGG,0.244 (inactive)
18,CTAGAATC,0.0169 (inactive)
19,TAGAAATA,0.1 (inactive)
20,ACATACAC,0.352 (active)
21,CAACTTGA,0.0844 (inactive)
22,TACAAAAA,0.255 (inactive)

row,Sequence,PBM E-score
1,GACACGTC,0.225 (inactive)
2,ATGTCGTC,0.28 (inactive)
3,CTTGGATC,0.0244 (inactive)
4,GCATGTAA,0.409 (active)
5,ACGCCTAA,0.0349 (inactive)
6,ATGTATCG,0.337 (active)
7,AAAACATT,0.252 (inactive)
8,AAACATTT,0.252 (inactive)
9,ACGTCACG,0.0623 (inactive)
10,ATCATGGG,-0.0312 (inactive)
11,CATCCCTC,-0.0768 (inactive)
12,AGTTGTCC,0.235 (inactive)
13,GCTTGTGA,-0.02 (inactive)
14,ATTATCGC,0.0263 (inactive)
15,CCACCGGC,-0.281 (inactive)
16,CTATGTGA,0.137 (inactive)
17,AACGATGT,0.35 (active)
18,GACGTGAA,-0.0186 (inactive)
19,CCCCAAAC,-0.0197 (inactive)
20,GTCAACCA,0.0944 (inactive)
